Assay results from PubChem BioAssay (NCI).
Compounds without any hit were thinned out: in the full panel of roughly 79,000, 15% have a hit. Values without a mark were called inactive. The source made the active and inactive calls. No stated cut-off is given here; in the data, active means growth inhibition above about 70%; inactive means the rest. Where a SMILES comes first, the peptide text is derived from it. The star is where a group is joined. Trt = c1ccc(C(c2ccccc2)(c2ccccc2)*)cc1; Cbz = O=C(OCc1ccccc1)*

What was measured:
[1] = NCI Yeast Anticancer Drug Screen. Data for the rad50 strain (AID 155);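 further: 0% = growth of vehicle-only cultures of the same strain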; conditions: S. cerevisiae rad50 strain growth inhibition, active compounds read high
Outline: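 Yeast carrying a defined DNA repair defect were exposed to test compounds, and growth was compared with vehicle-treated controls to give percent inhibition.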

[2] = NCI Yeast Anticancer Drug Screen. Data for the mec2-1 strain (AID 157); conditions: S. cerevisiae mec2-1 strain, active compounds read high
Outline: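 Readout is yeast growth inhibition, normalised to vehicle-treated controls, in the mec2-1 strain exposed to compound.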

[3] = NCI Yeast Anticancer Drug Screen. Data for the sgs1 mgt1 strain (AID 161);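 further: 0% = growth of cultures given vehicle only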; conditions: S. cerevisiae sgs1 mgt1 strain, active compounds read high
Outline: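 This yeast growth screen uses a strain with defined DNA-repair lesions; compound-treated growth is compared with vehicle-treated growth.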

[4] = NCI Yeast Anticancer Drug Screen. Data for the cln2 rad14 strain (AID 165);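 further: 0% = growth equal to vehicle treated cultures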; conditions: S. cerevisiae cln2 rad14 strain, active compounds read high
Outline: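 Relative to vehicle controls, growth inhibition of compound-treated cln2 rad14 yeast was recorded.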

[5] = NCI Yeast Anticancer Drug Screen. Data for the bub3 strain (AID 167); conditions: S. cerevisiae bub3 mutant strain, active compounds read high
Outline: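 Compounds were applied to a genetically altered yeast strain carrying a cell-cycle control defect. Growth inhibition was scored against vehicle-treated controls.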

[6] = NCI Yeast Anticancer Drug Screen. Data for the mlh1 rad18 strain (AID 175); conditions: S. cerevisiae mlh1 rad18 strain growth inhibition, active compounds read high
Outline: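 Test agents were incubated with a yeast strain of defined genotype (DNA damage repair defect). Inhibition of growth was derived by comparison with vehicle-exposed cultures.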

[7] = at 5.0 µM (retest, dose inferred, filed as 0.5)
[8] = at 50.0 µM (retest, dose inferred, filed as 5.0)

SMILES | growth inhibition [1, 7] [%] | growth inhibition [1, 8] | growth inhibition ([1]; at 50.0 µM) | growth inhibition [2, 7] [%] | growth inhibition [2, 8] | growth inhibition ([2]; at 50.0 µM) | growth inhibition [3, 7] | growth inhibition [3, 8] | growth inhibition ([3]; at 50.0 µM) | growth inhibition [4, 7] [%] | growth inhibition [4, 8] | growth inhibition ([4]; at 50.0 µM) | growth inhibition [5, 7] | growth inhibition [5, 8] | growth inhibition ([5]; at 50.0 µM) | growth inhibition [6, 7] [%] | growth inhibition [6, 8] | growth inhibition ([6]; at 50.0 µM)
CCOC(=O)C1(Br)CCN(S(=O)(=O)c2ccc(C)cc2)c2ccccc2C1=O (stereo unspecified) | 1 | 90% (active) | 96.5% (active) | 10 | 97% (active) | 98% (active) | -7% | 96% (active) | 97.8% (active) | -6 | 66% | 95.2% (active) | -3% | 95% (active) | 97.5% (active) | 18 | 97% (active) | 98.4% (active)
CN(C)c1ncnc2c1ncn2C | 29 | 61% | 70.8% (active) | 15 | 81% (active) | 61.4% | 16% | 53% | 59.1% | -1 | 38% | 17.4% | 20% | 98% (active) | 38.7% | 26 | 72% (active) | 61.4%
CC1=C(C)C(=O)C(CNCc2ccccc2)=[C-]C1=O.[Co].[c-]1[c-][c-][cH-][c-]1 | 6 | -13% | 45.8% | -3 | 26% | 35.6% | 5% | 19% | 44.8% | 7 | 10% | 51.1% | 11% | 15% | 19.1% | 6 | 3% | 32.3%
Cc1ccc(O)c(-c2cscn2)c1 | 49 | 68% | 62.6% | 39 | 60% | 6.95% | 15% | 22% | 55.5% | 65 | 72% (active) | 31.5% | 46% | 50% | 48.5% | 47 | 59% | 85.7% (active)
CCCCCOC(=O)C(C)SC#N (stereo unspecified) | 12 | 45% | 42.2% | -13 | 54% | 47.9% | 4% | 80% (active) | 66.7% | 6 | 29% | 92.3% (active) | 9% | 52% | 54.9% | 19 | 44% | 73.8% (active)
Cc1cc(C)nc(CCSS(=O)(=O)O)c1 | -4 | 5% | 12.7% | -17 | 2% | -0.95% | 2% | 6% | 3.35% | -1 | -8% | 0.65% | -1% | -6% | 40.9% | 12 | 6% | 5.85%
COc1cc(C2=NCCO2)cc(OC)c1OC | -158 | -155% | 9.4% | -45 | -52% | -5.5% | -62% | -60% | -3.85% | -59 | -62% | 61.9% | -67% | -79% | 0.55% | -196 | -117% | 3.95%
CN1C(=O)c2cccc3c([N+](=O)[O-])ccc(c23)C1=O | -2 | 55% | 79.3% (active) | -30 | 65% | 17% | 3% | 68% | 73.2% (active) | 10 | 84% (active) | 56.1% | -9% | 80% (active) | 10.2% | 15 | 75% (active) | 27.6%
CCOC(=O)CCC(NC(=O)C(CSC(c1ccccc1)(c1ccccc1)c1ccccc1)NC(=O)OCc1ccccc1)C(=O)NC(CCC(=O)OCC)C(=O)NC(CCC(=O)OCC)C(=O)NC(CCC(=O)OCC)C(=O)NC(CSC(c1ccccc1)(c1ccccc1)c1ccccc1)C(=O)OC (stereo unspecified) (Cbz-C(Trt)E(OEt)E(OEt)E(OEt)E(OEt)C(Trt)-OMe; configuration not given here) | 1 | 67% | 74.2% (active) | -7 | 63% | 75.8% (active) | -1% | 61% | 68% | 7 | 70% (active) | 82.3% (active) | -4% | 58% | 72.2% (active) | 2 | 73% (active) | 75.6% (active)
O=C(CCCl)Nc1cc2ccccc2oc1=O | -19 | -19% | -8.5% | -2 | -17% | 15.9% | -10% | 23% | 6.65% | 1 | 13% | 0.55% | -4% | -10% | -1.1% | -16 | 19% | -2.15%
O=C(CCCCN1CCN2c3ccccc3CCC2C1)c1ccccc1 (stereo unspecified) | -3 | 51% | 90.4% (active) | 2 | 53% | 70.9% (active) | 15% | 80% (active) | 94.4% (active) | -2 | 39% | 58.8% | 1% | 37% | 53.8% | 38 | 83% (active) | 68.9%
Cc1c(C)c(NC(=O)/C=C/C(=O)O)c(C)c(C)c1NC(=O)/C=C\C(=O)O | -14 | 14% | 61.7% | -6 | 37% | 88.8% (active) | -13% | 11% | 89.9% (active) | 7 | 11% | 42.2% | -4% | 35% | 86.3% (active) | -31 | 58% | 59.6%
COC(=O)/C(=C/C=C(c1ccccc1)c1ccccc1)N(C(C)=O)C(C)=O | 0 | 13% | 99.4% (active) | 2 | 25% | 99.6% (active) | 1% | 67% | 99.6% (active) | 3 | 7% | 99.4% (active) | -1% | 11% | 99.7% (active) | -3 | 39% | 99.6% (active)
Oc1ccc(Cc2cccc(Br)c2)c(O)c1 | -2 | 99% (active) | 99.3% (active) | -4 | 99% (active) | 99.3% (active) | -2% | 99% (active) | 99.3% (active) | -9 | 99% (active) | 99.2% (active) | -3% | 99% (active) | 99.4% (active) | -3 | 99% (active) | 99.2% (active)
CCN(CC)CCCC(C)Nc1c2ccccc2nc2c(C)cc(Br)cc12 (stereo unspecified) | 2 | 72% (active) | 58% | 8 | 61% | 39.5% | 17% | 76% (active) | 63.1% | 19 | 66% | 91.2% (active) | 17% | 71% (active) | 36.9% | 8 | 69% | 50.1%
O=C1c2cc(F)ccc2-c2c(F)cc(F)c(F)c21 | 8 | 7% | 82.3% (active) | 6 | 5% | 55.9% | 2% | 4% | 41% | 3 | -6% | 34.9% | -7% | -14% | 5.95% | 4 | 7% | 46.8%
O=C(O)C(O)C(O)C(OC1OC(CO)C(O)C(O)C1O)C(O)CO.[Br][Pt].[NH-]C1CCCCC1[NH-] (stereo unspecified) | 50 | 97% (active) | 67.8% | 65 | 88% (active) | 62.9% | 89% (active) | 99% (active) | 89.5% (active) | 24 | 72% (active) | 72% (active) | 79% (active) | 97% (active) | 83.6% (active) | 69 | 98% (active) | 56%
